Growth data for 7 molecules are collected here from PubChem BioAssay (NCI).

Compounds without any hit were thinned out: in the full panel of roughly 83,000, 20% have a hit.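 Plates (96-well) were seeded with cells, treated with compound at one concentration, and incubated for 48 hours before percent growth was determined.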 A number with no mark means an inactive call. Calls of active or inactive are those of the source. Rule for the calls: active = growth percent below 10; inactive = the rest.

The assay deals with HL-60(TB) leukemia. Kind of assay: NCI-60 one-dose screen, 48 h (100 = growth as untreated, 0 = no growth, -100 = all killed). The conditions noted are these: 10 µM unless noted.
With `COc1ccc(Cn2cc3c(c2-c2ccccc2)CCCc2cnoc2-3)cc1`, the growth was 6.55% (active).

Consider `COc1cc(Cn2cc3c(c2)-c2onc(CN4CCOCC4)c2CC3)cc(OC)c1OC`, for which the growth is 99.9%.

In the case of `COC(=O)C(C)NS(=O)(=O)/N=C1\NC(=O)NC1=C(Cl)Cl` (configuration not stated), the growth is 98.7%.

On to `C=C(C)C(=O)O[C@H]1C[C@@]2(C)OC(=CC2=O)/C(C)=C\[C@H]2OC(=O)C(=C)[C@H]12`, for which the growth is -20.9% (active).

Regarding `CNC(=O)c1cc(Oc2ccc3nc(NC(=O)c4cccc(OC(F)(F)F)c4)sc3c2)ccn1`, the growth was 67.5%.

On to `CNCCN(C)c1ccc(Nc2cc(NC3CC3)n3ncc(C#N)c3n2)cc1NC(C)=O`, for which the growth is -7.57% (active).

Take `Cc1[nH]c(C(=O)Nc2ccccc2OCc2cccc(C(=O)NC3CCCNC3)c2)c(Cl)c1Cl` (configuration not stated): the growth is -53.9% (active).
